Drawing on ChEMBL document CHEMBL3433997, “St. Jude Leishmania screening dataset” (2016), this text covers inhibition for 40 molecules.

Chain of Solute carrier family 2, facilitated glucose transporter member 1 (Homo sapiens) (P11166 whole entry): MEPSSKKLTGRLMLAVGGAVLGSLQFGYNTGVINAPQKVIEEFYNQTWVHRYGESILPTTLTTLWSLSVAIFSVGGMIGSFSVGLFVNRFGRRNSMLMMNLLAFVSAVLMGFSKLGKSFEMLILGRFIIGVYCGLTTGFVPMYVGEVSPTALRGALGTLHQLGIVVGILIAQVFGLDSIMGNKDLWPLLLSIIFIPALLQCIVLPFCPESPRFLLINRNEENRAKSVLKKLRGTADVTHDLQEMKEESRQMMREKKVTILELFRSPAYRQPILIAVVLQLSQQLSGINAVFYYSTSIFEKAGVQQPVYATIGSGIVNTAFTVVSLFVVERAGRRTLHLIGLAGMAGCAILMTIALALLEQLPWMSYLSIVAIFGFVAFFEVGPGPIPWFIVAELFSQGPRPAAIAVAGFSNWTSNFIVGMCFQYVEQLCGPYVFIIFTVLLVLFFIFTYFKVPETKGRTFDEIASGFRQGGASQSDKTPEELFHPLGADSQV

One assay addresses Solute carrier family 2, facilitated glucose transporter member 1 (Homo sapiens) (UniProt P11166). Briefly: ST_JUDE_LEISH: Cytotoxicity at 2uM final concentration against transgenic Leishmania Mexicana promastigotes LmGLUT1 that are glucose transport deficient and complemented with the human glucose transporter GLUT1. Activity is measured by DNA content using SYBR green in vitro. Type of assay: functional.
For the molecule `Cc1nc2nc(N)nc(N)c2c(C)c1Cc1cccc(C(N)=O)c1`, the inhibition stood at 1.17%.
For the molecule `FC(F)(F)c1ccc(CNC2CCN(CC3CCCCC3)CC2)cc1`, the inhibition was 7.89%.
The same measure, in the same setting: the figure for `Cc1cc(NC(=O)NCCN2CCC(NS(=O)(=O)c3cccc(Br)c3)C2)c2ccccc2n1` (stereo not given) is 1.93%; for `Cc1nnsc1C(=O)Nc1cccc(-c2cccc(-c3nc4cc(C(F)(F)F)ccc4[nH]3)c2)c1` it is 6.42%.
On the same count and under the same terms, then `COC(=O)c1ccc(CCCNCC(O)c2cccc(C(F)(F)F)c2)cc1` (stereo not given), with 2.51%.
The same measure, in the same setting: the figure for `O=C(Nc1cccc(-c2nn3ccccc3c2-c2ccnc(Nc3cccc(F)c3)n2)c1)C1CCCCC1` is 1.19%.
As for `O=S(=O)(c1ccc(OCc2ccc(Cl)cc2)cc1)c1cc2c(cc1O)CCN(C1CCC1)CC2`, the inhibition worked out at 2.05%.
The same measure, in the same setting: then `N#Cc1ccc(N2CCN(Cc3ccc(-c4ccc(-c5nc6cc(C(F)(F)F)ccc6[nH]5)s4)cc3)CC2)nc1`, with 2.33%; and `CC(C)NCc1ccc(OCc2cccc(COc3ccc(CNC(C)C)cc3I)c2)c(I)c1`, with 112%.
`O=c1cc(N2CCNCC2)c(Cl)nn1Cc1ccc(NS(=O)(=O)c2ccc(Oc3ccccc3)cc2)cc1`: the inhibition was found to be 1.25%.
Same read-out and setting: then `CNC(=O)c1cnc(Nc2ccc(OCC(O)CN(C)C)cc2)nc1Nc1cccc([N+](=O)[O-])c1` (stereo not given), with 3.44%; and `c1ccc2c(C3CCN(CCCCOc4ccc5c(c4)CCN(CC4CC4)CC5)CC3)c[nH]c2c1`, with 70.5%.
For the molecule `CCCC(=O)Nc1ccc(OCCCN(Cc2ccccc2OC(F)(F)F)c2ccc(C#N)c(C(F)(F)F)c2)cc1`, the inhibition came out at 3.69%.
On the same count and under the same terms, then `Cc1cc(N[C@@H](CC(C)C)C(=O)NC2CCCC2)nc(NCCc2ccc(F)cc2)n1`, with 3.05%; and `CC(C)NCc1ccc(-c2ccc(CN3CCCC(c4ccccc4)C3)cc2)c(C(=O)NCC2CCCCC2)c1` (stereo not given), with -0.28%.
Still for that read-out and setting: the figure for `O=C(Nc1cccc(CN2CCN(Cc3cccc(O)c3)CC2)c1)c1cc2ccccc2s1` is 3.62%; for `Cc1nc(-c2cccc(Nc3nccc(NCC(O)c4cccc(F)c4)n3)c2)cs1` (stereo not given) it is -0.89%; for `Cc1cccc2nc(-c3cccc(-c4ccc(CNCc5cccc(N)c5)cc4)c3)[nH]c12` it is -2.78%.
With `CC(C)N1CCN(c2ccc(OCCCCN3CCN(c4cccc(Cl)c4Cl)CC3)c(C(F)(F)F)c2)CC1`, the inhibition was -0.92%.
Turning to `C[C@H](Cc1ccc(S(=O)(=O)c2ccc(C[C@@H](C)NC[C@H](O)c3cccc(Cl)c3)cc2)cc1)NC[C@H](O)c1cccc(Cl)c1`, the inhibition was found to be 2.7%.
On the same count and under the same terms, then `COc1ccc2nccc([C@@H](O)CN3CCC(NCc4cc5ccccc5cn4)CC3)c2n1`, with 12.2%; and `Cn1cnc(-c2ccc3c(c2)CCN(CCC2CCC(NC(=O)/C=C/c4ccc(F)cc4)CC2)CC3)c1` (stereo not given), with 54.7%.
Still for that read-out and setting: then `Clc1cc(Cl)c2c(c1)C(NCCCNc1nc3ccccc3[nH]1)CCO2` (stereo not given), with 18.5%; and `COc1ccc(Nc2nccc(NCC(O)c3ccc(C(F)(F)F)cc3)n2)cc1` (stereo not given), with 2.9%.
As to `COc1ccc(CNCc2ccccc2)cc1-c1ccc(S(=O)(=O)NCCN2CCCC2)s1`, the inhibition was found to be 1.43%.
Same read-out and setting: the figure for `CC1(C)Cc2c([nH]c3ccccc23)C(CCCCCCCCC2=NC(C)(C)Cc3c2[nH]c2ccccc32)=N1` is 8.46%.
In the case of `C=C[C@H]1CN(CCCCCCC)CC[C@H]1C[C@@H](Cc1ccnc2ccc(OC)cc12)OC(=O)[C@](OC)(c1ccccc1)C(F)(F)F`, the inhibition is 0.1%.
The same measure, in the same setting: then `CC(C)C(C(=O)Nc1ccc(S(=O)(=O)N(C)C)cc1)c1ccc(Cl)cc1` (stereo not given), with -2.78%; and `COc1ccc2nccc([C@@H](O)CN3CCC(NCc4ccc5c(c4)NC(=O)CS5)CC3)c2c1`, with 1.65%.
Still for that read-out and setting: then `NCCCCNc1cc(-c2ccnc(Nc3cccc(Cl)c3)n2)ccn1`, with 60.5%.
Take `N#Cc1cccc(C(=O)Nc2cccc(-c3cccc(CN4CCNCC4)c3)c2)c1`: the inhibition was 4.13%.
Still for that read-out and setting: the figure for `C=CCc1cc(Br)ccc1OCCCOc1c(C)nc(N)nc1N` is 73.6%; for `O=c1cc(NCCC(CNCc2ccc(Br)o2)NCc2cc(Br)cc(Br)c2)[nH]c2ccccc12` (stereo not given) it is 8.13%.
Regarding `CC(C)(C)C(=O)Nc1ccc(N2CCN(C(c3ccccc3)c3ccccc3)CC2)c(Cl)c1`, the inhibition is 8.85%.
Same read-out and setting: then `COc1ccc(NC(=O)c2ccc(Br)c(C)c2)cc1N1CCN(CCCCc2ccccc2)CC1`, with 1.19%; and `Cc1nnc(-c2ccc3ccccc3c2)c2cn(-c3cccc([N+](=O)[O-])c3)nc12`, with 5.1%; and `Cc1c(O)cccc1Nc1ccnc2ccc(C(F)(F)F)cc12`, with -0.14%.
Still for that read-out and setting: the figure for `CN(C)CCNCc1cccc(-c2ccc3c(Nc4ccc(F)cc4Cl)ccnc3c2)c1` is 3.59%; for `COc1ccc(Nc2nc(=Nc3ccccc3)nc(NN=Cc3cc(Cl)ccc3O)[nH]2)cc1` it is 1.37%; for `c1ccc2c(Nc3ccc(OCCOCCOc4ccc(Nc5c6ccccc6nc6ccccc56)cc4)cc3)c3ccccc3nc2c1` it is -2.9%.

The target of the next assay is Hexose transporter 1 (Plasmodium falciparum) (UniProt O97467). Put plainly: ST_JUDE_LEISH: Cytotoxicity at 2uM final concentration against transgenic Leishmania Mexicana promastigotes LmPfHT that are glucose transport deficient and complemented with the Plasmodium falciparum hexose transporter. Activity is measured by DNA content using SYBR green in vitro. Type of assay: functional.
With `Cc1nc2nc(N)nc(N)c2c(C)c1Cc1cccc(C(N)=O)c1`, the inhibition turned out to be 1.95%.
The same measure, in the same setting: the figure for `FC(F)(F)c1ccc(CNC2CCN(CC3CCCCC3)CC2)cc1` is 7.71%.
Take `Cc1cc(NC(=O)NCCN2CCC(NS(=O)(=O)c3cccc(Br)c3)C2)c2ccccc2n1` (stereo not given): the inhibition turned out to be 0.98%.
With `Cc1nnsc1C(=O)Nc1cccc(-c2cccc(-c3nc4cc(C(F)(F)F)ccc4[nH]3)c2)c1`, the inhibition is 6.2%.
Still for that read-out and setting: then `COC(=O)c1ccc(CCCNCC(O)c2cccc(C(F)(F)F)c2)cc1` (stereo not given), with 3.05%.
On the same count and under the same terms, then `O=C(Nc1cccc(-c2nn3ccccc3c2-c2ccnc(Nc3cccc(F)c3)n2)c1)C1CCCCC1`, with 2.83%; and `O=S(=O)(c1ccc(OCc2ccc(Cl)cc2)cc1)c1cc2c(cc1O)CCN(C1CCC1)CC2`, with 1.15%; and `N#Cc1ccc(N2CCN(Cc3ccc(-c4ccc(-c5nc6cc(C(F)(F)F)ccc6[nH]5)s4)cc3)CC2)nc1`, with 1.76%.
For the molecule `CC(C)NCc1ccc(OCc2cccc(COc3ccc(CNC(C)C)cc3I)c2)c(I)c1`, the inhibition was found to be 109%.
For `O=c1cc(N2CCNCC2)c(Cl)nn1Cc1ccc(NS(=O)(=O)c2ccc(Oc3ccccc3)cc2)cc1`, the inhibition came to 3.7%.
Take `CNC(=O)c1cnc(Nc2ccc(OCC(O)CN(C)C)cc2)nc1Nc1cccc([N+](=O)[O-])c1` (stereo not given): the inhibition worked out at 3.59%.
The same measure, in the same setting: then `c1ccc2c(C3CCN(CCCCOc4ccc5c(c4)CCN(CC4CC4)CC5)CC3)c[nH]c2c1`, with 43.6%; and `CCCC(=O)Nc1ccc(OCCCN(Cc2ccccc2OC(F)(F)F)c2ccc(C#N)c(C(F)(F)F)c2)cc1`, with 9.22%.
In the case of `Cc1cc(N[C@@H](CC(C)C)C(=O)NC2CCCC2)nc(NCCc2ccc(F)cc2)n1`, the inhibition was 1.34%.
`CC(C)NCc1ccc(-c2ccc(CN3CCCC(c4ccccc4)C3)cc2)c(C(=O)NCC2CCCCC2)c1` (stereo not given): the inhibition was -0.36%.
As to `O=C(Nc1cccc(CN2CCN(Cc3cccc(O)c3)CC2)c1)c1cc2ccccc2s1`, the inhibition was determined as 3.45%.
In the case of `Cc1nc(-c2cccc(Nc3nccc(NCC(O)c4cccc(F)c4)n3)c2)cs1` (stereo not given), the inhibition was -0.36%.
The same measure, in the same setting: then `Cc1cccc2nc(-c3cccc(-c4ccc(CNCc5cccc(N)c5)cc4)c3)[nH]c12`, with -1.49%.
Same read-out and setting: the figure for `CC(C)N1CCN(c2ccc(OCCCCN3CCN(c4cccc(Cl)c4Cl)CC3)c(C(F)(F)F)c2)CC1` is -1.01%; for `C[C@H](Cc1ccc(S(=O)(=O)c2ccc(C[C@@H](C)NC[C@H](O)c3cccc(Cl)c3)cc2)cc1)NC[C@H](O)c1cccc(Cl)c1` it is 4%; for `COc1ccc2nccc([C@@H](O)CN3CCC(NCc4cc5ccccc5cn4)CC3)c2n1` it is 17.3%.
Consider `Cn1cnc(-c2ccc3c(c2)CCN(CCC2CCC(NC(=O)/C=C/c4ccc(F)cc4)CC2)CC3)c1` (stereo not given), for which the inhibition amounted to 70.5%.
Still for that read-out and setting: the figure for `Clc1cc(Cl)c2c(c1)C(NCCCNc1nc3ccccc3[nH]1)CCO2` (stereo not given) is 43.3%; for `COc1ccc(Nc2nccc(NCC(O)c3ccc(C(F)(F)F)cc3)n2)cc1` (stereo not given) it is 5.27%; for `COc1ccc(CNCc2ccccc2)cc1-c1ccc(S(=O)(=O)NCCN2CCCC2)s1` it is 2.19%.
`CC1(C)Cc2c([nH]c3ccccc23)C(CCCCCCCCC2=NC(C)(C)Cc3c2[nH]c2ccccc32)=N1`: the inhibition was found to be 6.32%.
Same read-out and setting: then `C=C[C@H]1CN(CCCCCCC)CC[C@H]1C[C@@H](Cc1ccnc2ccc(OC)cc12)OC(=O)[C@](OC)(c1ccccc1)C(F)(F)F`, with -0.32%; and `CC(C)C(C(=O)Nc1ccc(S(=O)(=O)N(C)C)cc1)c1ccc(Cl)cc1` (stereo not given), with -3.31%.
Consider `COc1ccc2nccc([C@@H](O)CN3CCC(NCc4ccc5c(c4)NC(=O)CS5)CC3)c2c1`, for which the inhibition is 4.15%.
For the molecule `NCCCCNc1cc(-c2ccnc(Nc3cccc(Cl)c3)n2)ccn1`, the inhibition was 71.8%.
Still for that read-out and setting: then `N#Cc1cccc(C(=O)Nc2cccc(-c3cccc(CN4CCNCC4)c3)c2)c1`, with 6.34%; and `C=CCc1cc(Br)ccc1OCCCOc1c(C)nc(N)nc1N`, with 76%; and `O=c1cc(NCCC(CNCc2ccc(Br)o2)NCc2cc(Br)cc(Br)c2)[nH]c2ccccc12` (stereo not given), with 8.45%.
Same read-out and setting: the figure for `CC(C)(C)C(=O)Nc1ccc(N2CCN(C(c3ccccc3)c3ccccc3)CC2)c(Cl)c1` is 7.04%.
Turning to `COc1ccc(NC(=O)c2ccc(Br)c(C)c2)cc1N1CCN(CCCCc2ccccc2)CC1`, the inhibition was 0.21%.
The same measure, in the same setting: then `Cc1nnc(-c2ccc3ccccc3c2)c2cn(-c3cccc([N+](=O)[O-])c3)nc12`, with 3.95%; and `Cc1c(O)cccc1Nc1ccnc2ccc(C(F)(F)F)cc12`, with 0.25%; and `CN(C)CCNCc1cccc(-c2ccc3c(Nc4ccc(F)cc4Cl)ccnc3c2)c1`, with 3.29%.
The same measure, in the same setting: the figure for `COc1ccc(Nc2nc(=Nc3ccccc3)nc(NN=Cc3cc(Cl)ccc3O)[nH]2)cc1` is 2.04%; for `c1ccc2c(Nc3ccc(OCCOCCOc4ccc(Nc5c6ccccc6nc6ccccc56)cc4)cc3)c3ccccc3nc2c1` it is -1.87%.
